Experimental data reported in PubChem BioAssay (NCI).
This is part of a sample that, as a whole, favours compounds with a hit. Of some 79,000 tested, about 15% had one in any assay. Unmarked numbers belong to inactive results. Calls of active or inactive are those of the source. Cut-off read from the data, not from the text of the source: active = growth inhibition above about 70%; inactive = the rest.

Legend:
[1] = NCI Yeast Anticancer Drug Screen. Data for the rad50 strain (AID 155);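 note: 0% = growth of vehicle-only cultures of the same strain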; details: S. cerevisiae rad50 strain growth inhibition, stronger effect = higher value
In short: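 Genetically altered yeast (DNA repair pathway); compound treatment; growth inhibition vs vehicle ctrl.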

[2] = NCI Yeast Anticancer Drug Screen. Data for the mec2-1 strain (AID 157); details: S. cerevisiae mec2-1 strain, stronger effect = higher value
In short: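 Readout is yeast growth inhibition, normalised to vehicle-treated controls, in the mec2-1 strain exposed to compound.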

[3] = NCI Yeast Anticancer Drug Screen. Data for the sgs1 mgt1 strain (AID 161);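 note: 0% = growth of cultures given vehicle only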; details: S. cerevisiae sgs1 mgt1 strain, stronger effect = higher value
In short: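 Percent growth inhibition was derived by comparing compound-exposed mutant yeast with vehicle-exposed cultures. The strain carries alterations in DNA damage repair.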

[4] = NCI Yeast Anticancer Drug Screen. Data for the cln2 rad14 strain (AID 165);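 note: 0% = growth equal to vehicle treated cultures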; details: S. cerevisiae cln2 rad14 strain, stronger effect = higher value
In short: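 Relative to vehicle controls, growth inhibition of compound-treated cln2 rad14 yeast was recorded.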

[5] = NCI Yeast Anticancer Drug Screen. Data for the bub3 strain (AID 167); details: S. cerevisiae bub3 mutant strain, stronger effect = higher value
In short: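 Yeast carrying a defined mutation is treated with each compound, and growth is compared with that of vehicle-exposed cells to give inhibition.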

[6] = NCI Yeast Anticancer Drug Screen. Data for the mlh1 rad18 strain (AID 175); details: S. cerevisiae mlh1 rad18 strain growth inhibition, stronger effect = higher value
In short: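 Test agents were incubated with a yeast strain of defined genotype (DNA damage repair defect). Inhibition of growth was derived by comparison with vehicle-exposed cultures.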

[7] = at 5.0 µM (retest, dose inferred, filed as 0.5)
[8] = at 50.0 µM (retest, dose inferred, filed as 5.0)

Compound	growth inhibition [1, 7]	growth inhibition [1, 8]	growth inhibition ([1]; at 50.0 µM)	growth inhibition [2, 7]	growth inhibition [2, 8]	growth inhibition ([2]; at 50.0 µM)	growth inhibition [3, 7] [%]	growth inhibition [3, 8]	growth inhibition ([3]; at 50.0 µM)	growth inhibition [4, 7]	growth inhibition [4, 8]	growth inhibition ([4]; at 50.0 µM)	growth inhibition [5, 7]	growth inhibition [5, 8]	growth inhibition ([5]; at 50.0 µM)	growth inhibition [6, 7]	growth inhibition [6, 8]	growth inhibition ([6]; at 50.0 µM)
CC1CCC(C(O)(C(=O)O)C2CCC(C)CC2)CC1 (configuration not stated)	23%	30%	37.9%	26%	39%	19.3%	34	61%	10.2%	78% (active)	57%	47.6%	25%	-73%	49.1%	15%	23%	49.7%
CC(=C/c1ccccc1)/C=C1/NC(=S)N(/C=C2\C(=O)Oc3ccccc3C2=O)C1=O	-13%	28%	98.1% (active)	-8%	41%	98.7% (active)	-16	28%	89.1% (active)	-28%	34%	98.5% (active)	-24%	11%	98.5% (active)	-7%	12%	98.5% (active)
CN(C)C1C[C@@H](O[Si](C)(C)C(C)(C)C)C=C1S(=O)(=O)c1ccccc1 (some centres not stated)	-16%	100% (active)	44.8%	-4%	100% (active)	47.8%	-18	100% (active)	36.4%	-14%	99% (active)	33.5%	-14%	100% (active)	7.75%	4%	100% (active)	58%
Nc1ccc2c(c1)[nH]c(=O)c1c(Cl)cccc12	-108%	47%	84.5% (active)	-41%	-26%	41%	-58	-33%	21.4%	-46%	-39%	48.5%	-50%	-42%	4.8%	-87%	-45%	55.5%
Cc1ccc(N2C(c3ccccc3)=CC(=C3C=CC(=O)C=C3)C=C2c2ccccc2)cc1	9%	71% (active)	94.2% (active)	12%	83% (active)	98.5% (active)	7	83% (active)	93.7% (active)	-5%	71% (active)	78.9% (active)	7%	80% (active)	92.5% (active)	13%	89% (active)	96.8% (active)
CC(=O)Oc1ccc(-c2ccc(Br)cc2)cc1	-1%	92% (active)	89.2% (active)	-3%	91% (active)	97.9% (active)	-2	89% (active)	96.4% (active)	-11%	93% (active)	97.8% (active)	20%	94% (active)	97.6% (active)	-7%	94% (active)	98% (active)
CCCCCCCCCCCCCC(=O)CBr	11%	84% (active)	87.5% (active)	4%	85% (active)	80.1% (active)	35	99% (active)	84.5% (active)	2%	68%	66.2%	9%	98% (active)	85.8% (active)	5%	90% (active)	81.1% (active)
CCCCCCCCCCOC(=O)c1ccccn1	-6%	93% (active)	34.1%	-3%	94% (active)	42.7%	-3	60%	37.5%	-3%	75% (active)	17.2%	0%	80% (active)	43.2%	-2%	83% (active)	62.5%
N#CC(C(=O)C(=O)NC1C2CC3CC(C2)CC1C3)c1c(Cl)cccc1Cl (configuration not stated)	1%	7%	31.7%	-4%	-32%	19.8%	-1	3%	21.2%	3%	5%	28.6%	-1%	5%	0.45%	-1%	5%	30.6%
CCCCCCCC/C(C=O)=C\c1ccccc1	-3%	-25%	77.8% (active)	-21%	-2%	72.8% (active)	-3	3%	78.2% (active)	-1%	7%	45%	-11%	-19%	64.8%	-3%	-13%	77.9% (active)
Nc1ccc2c(c1)NCCN2	42%	76% (active)	84% (active)	5%	17%	32.1%	4	20%	23.5%	3%	6%	21.4%	1%	18%	18.2%	7%	31%	53.4%
CCOC(=O)/C=C(\CC(=O)OCC)C(=O)OCC	-3%	3%	99.5% (active)	-1%	-8%	99.7% (active)	-1	5%	99.2% (active)	-3%	-6%	13.4%	4%	25%	99.5% (active)	-3%	-2%	99.3% (active)
O=C(/C=C/c1ccccc1)c1cc2c(cc1O)OCO2	-6%	17%	29.6%	-5%	3%	-3.2%	-16	9%	22.9%	2%	31%	13.8%	3%	37%	18.8%	-16%	-1%	31.5%
C/C(=N\NC(=S)Nc1ccc(S(N)(=O)=O)cc1)c1ccccn1	33%	64%	63.5%	25%	65%	42.8%	34	84% (active)	28.9%	20%	67%	24.5%	41%	84% (active)	37.6%	39%	70% (active)	64%
CCCCCCOC(=O)C(N)Cc1ccc(OC)cc1 (configuration not stated)	5%	21%	39.2%	7%	29%	40.5%	6	42%	56.2%	2%	17%	32.4%	5%	80% (active)	52%	-1%	43%	48.1%
COc1ccc(OC(=O)c2ccccc2)c2c1C(=O)C=CC2=O	5%	38%	92.7% (active)	10%	38%	84.2% (active)	-38	21%	90.2% (active)	0%	18%	51.5%	-1%	24%	76.8% (active)	9%	24%	67.8%
CCCCCCCCCCC[N+]1(Cc2ccccc2)CC2CCN(Cc3ccccc3)CC2C1 (configuration not stated)	97% (active)	100% (active)	99.5% (active)	73% (active)	100% (active)	99.3% (active)	54	99% (active)	99.6% (active)	95% (active)	99% (active)	99.4% (active)	99% (active)	99% (active)	99.5% (active)	97% (active)	99% (active)	99.5% (active)
[Ce+3].[Cl-].[O-]/N=C(\c1ccccc1)c1ccccn1.[O-]/N=C(\c1ccccc1)c1ccccn1.[O-]/N=C(\c1ccccc1)c1ccccn1	36%	66%	85.5% (active)	28%	76% (active)	85.4% (active)	32	75% (active)	85.8% (active)	29%	32%	76.7% (active)	41%	95% (active)	88.3% (active)	39%	91% (active)	86.2% (active)
CC(=O)N/N=C1/CC[C@@]2(C)C(=CC[C@H]3C4CCC(C(C)CCCC(C)C)[C@@]4(C)CCC32)C1(C)C (some centres not stated)	-23%	79% (active)	31.6%	-14%	83% (active)	6.35%	-7	84% (active)	24.8%	-11%	74% (active)	55.1%	-10%	70% (active)	29.6%	-12%	90% (active)	1.3%
